According to PubChem BioAssay (NCATS):
Inconclusive results are not listed. Calls come from the whole dose curve.

Molecular target: Atrial natriuretic peptide receptor 1 (Homo sapiens) (UniProt P16066)
Assay: Natriuretic polypeptide receptor (hNpr1) antagonism - Pilot CMLD screen (AID 1347052);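 note: HEK293 cells with hNpr1 stimulated by hNppA peptide at 0.1 nM; cGMP level read as GloSensor luciferase luminescence after agonist stimulation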
Conditions: HEK293 hNpr1 GloSensor cGMP luminescence, ANP-stimulated; series mostly up to 9.22 µM; activity change, negative = inhibition: at the top concentration
% is set by controls: 0 for no effect and ±100 for the full control effect.

Chain of Atrial natriuretic peptide receptor 1 (Homo sapiens) (P16066 whole entry, looked up): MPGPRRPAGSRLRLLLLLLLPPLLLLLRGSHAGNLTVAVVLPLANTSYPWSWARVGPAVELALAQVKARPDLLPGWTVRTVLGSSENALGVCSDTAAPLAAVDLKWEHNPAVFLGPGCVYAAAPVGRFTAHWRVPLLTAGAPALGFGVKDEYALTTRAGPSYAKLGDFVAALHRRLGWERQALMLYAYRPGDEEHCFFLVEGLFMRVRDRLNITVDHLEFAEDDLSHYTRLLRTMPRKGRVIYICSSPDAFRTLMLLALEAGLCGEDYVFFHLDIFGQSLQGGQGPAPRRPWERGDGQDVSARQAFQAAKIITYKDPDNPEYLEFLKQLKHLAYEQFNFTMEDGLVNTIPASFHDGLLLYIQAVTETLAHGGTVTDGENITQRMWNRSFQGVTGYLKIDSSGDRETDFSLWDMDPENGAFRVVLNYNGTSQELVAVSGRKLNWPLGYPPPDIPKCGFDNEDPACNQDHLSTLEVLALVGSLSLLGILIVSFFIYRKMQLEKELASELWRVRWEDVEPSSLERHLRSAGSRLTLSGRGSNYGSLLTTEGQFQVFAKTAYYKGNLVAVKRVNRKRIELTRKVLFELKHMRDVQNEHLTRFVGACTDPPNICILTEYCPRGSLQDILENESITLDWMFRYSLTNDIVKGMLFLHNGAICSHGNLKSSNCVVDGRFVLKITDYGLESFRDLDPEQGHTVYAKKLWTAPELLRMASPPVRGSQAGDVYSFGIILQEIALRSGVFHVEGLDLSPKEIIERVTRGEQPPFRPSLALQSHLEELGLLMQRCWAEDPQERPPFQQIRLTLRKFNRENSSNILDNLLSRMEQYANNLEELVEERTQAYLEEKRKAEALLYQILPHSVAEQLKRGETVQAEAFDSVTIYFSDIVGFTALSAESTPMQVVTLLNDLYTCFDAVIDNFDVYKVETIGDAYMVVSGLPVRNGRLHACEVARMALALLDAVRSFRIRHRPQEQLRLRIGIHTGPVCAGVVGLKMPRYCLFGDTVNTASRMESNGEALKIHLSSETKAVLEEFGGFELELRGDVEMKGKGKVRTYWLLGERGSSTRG

Activity change, negative = inhibition, inactive:
COC(=O)C1=C(C(=O)OC)[C@@H]2N(C)c3ccccc3[C@@]23CCC(=O)N(Cc2ccc4c(c2)OCO4)C3=N1 5.38%, CCc1cc2c(nc1CC)CCN(CCC(C)=NO[C@H](C)c1cn([C@H](CO)Cc3ccccc3)nn1)C2 -5%, COc1cccc([C@@H]2Oc3ccc(OC)cc3C(=O)[C@@H]2O)c1 1.53%, COC(=O)c1ccc(CN2C(=O)[C@@]3(CC(C)=C[C@@H](COc4ccccc4)O3)c3ccccc32)cc1 -5.74%, Cc1cc2c(c(=O)n1Cc1ccccc1)[C@H]1O[C@](c3ccsc3)(Cc3cc(C#N)ccc31)O2 -0.0805%, Fc1ccccc1-c1nc(-c2ccccc2)oc1NCc1ccccc1 0.698%, COC(=O)C1=C(C)N(Cc2ccccc2)C(=NCC(C)C)NC1c1ccc(Br)cc1 (stereo unspecified) -7.21%, CC=CC1=Cc2ccccc2C(C(C(=O)OC)C(=O)OC)N1C(=O)OC (stereo unspecified) -5.72%, Cc1ccc(C=CC2=C[C@]3(C)C[C@]2(C)[C@H](c2ccc(C)cc2)CC3=O)cc1 0.355%, COC(=O)C1=C(C(=O)OC)[C@@H]2N(Cc3ccccc3)c3ccccc3[C@@]23C[C@@H](CO)N=C3N1 0.41%, COC1=CC2C(=O)C([C@@H]3c4ccccc4C[C@]23C)C1(O)c1cccc(OC)c1 (stereo partly specified) 8.04%, CC1=CC[C@@H](COc2ccccc2)O[C@@]2(C1)C(=O)N(Cc1ccc(Br)cc1)c1ccccc12 -0.11%, CCOC(=O)CN1C(=O)[C@]2(O[C@H](COc3ccccc3)CC3=CCCC32)c2c(Br)cccc21 (stereo partly specified) -3.28%, COc1ccc([C@]23Cc4ccccc4[C@H](O2)C2=C(CCCC2=O)O3)cc1 0.102%, COC(=O)CC=C1c2ccccc2[C@@H](O)[C@@H]1C 6.99%, COC(=O)CC=C[C@@H](C)[C@H](NC(=O)OCC(Cl)(Cl)Cl)c1ccc(-c2ccccc2)cc1 -3.87%, CCOC(=O)CN1C(=O)[C@@]2(CC(C)=CC[C@@H](COc3ccccc3)O2)c2ccccc21 2.1%, CCC(C)CN1C(=O)NC(CCc2ccccc2)C(C(C)=O)=C1C (stereo unspecified) 1.43%, COc1ccc([C@]23Cc4cc(OC)c(OC)cc4[C@H](O2)c2c(cc(C)n(Cc4ccccc4)c2=O)O3)cc1 -4.14%, CCC=CC[C@@]1(C(=O)OC)C=C[C@@H](C)[C@H](c2ccccc2Br)N1C(=O)C(F)(F)F -3.78%, N#Cc1ccc2c(c1)C[C@]1(c3ccsc3)Oc3c(c(=O)oc4ccc(F)cc34)[C@@H]2O1 -1.09%, COc1cccc([C@@H]2Oc3ccc(Br)cc3C[C@@H]2OC(=O)Nc2cc(OC)c(OC)c(OC)c2)c1 -10.2%, C=C(C)C1CC23C(=O)[C@]4(C(=O)c5ccccc5)C[C@@]5(C)CCC(CC2C1(C)C)(C4=O)[C@@]35OC (stereo partly specified) 6.95%, C[C@@H]1C=CCC(=O)N[C@@H](c2cccc(Br)c2)[C@H](C)C=CCC(=O)N[C@@H]1c1cccc(Br)c1 2.18%, C[C@@H]1[C@@H](c2ccccc2)c2cc3ccccc3nc2-c2nc3ccccc3cc2[C@H]1C(=O)N1CCCC1 10.3%, Oc1c(CN2CCOCC2)cc2c(c1-c1c(O)c(CN3CCOCC3)cc3c1CCCC3)CCCC2 -12.6%
